This assay has as its system HL-60(TB) leukemia. Kind of assay: NCI-60 one-dose screen, 48 h (100 = growth as untreated, 0 = no growth, -100 = all killed). The note with it: 10 µM unless noted.

39 molecules from PubChem BioAssay (NCI) can be followed below.

The panel holds about 83,000 compounds, 20% with a hit somewhere; the sample as a whole holds those more often.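 Method: cells in 96-well plates; compound added at one concentration; 48 h incubation; percent growth measured; values under 10 scored active.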 Values without a mark were called inactive. Activity calls are given as the source filed them.

`COc1cc2oc(-c3cccc(C(=O)Nc4ccccc4)c3)cc(=O)c2c(O)c1OC`: the growth is 92.7%.

`CC(=O)Nc1ccc(O)c(C)c1`: the growth was 104%.

As to `CC/C(=N\N=C(/CC)c1ccc(Br)cc1)c1ccc(Br)cc1`, the growth is 124%.

In the case of `Nc1c(C(=O)c2ccccc2)sc2nc(-c3cccs3)cc(-c3cccs3)c12`, the growth is 22%.

For `C=CC(=O)Nc1cccc(-c2nc(SC)nc(NCCc3ccc(OC)c(OC)c3)c2C#N)c1`, the growth was 25.6%.

`COc1ccc(Nc2ncnc3c2c(SC)nn3-c2ccccc2)cc1`: the growth is 90.5%.

Take `O=C(O)c1ccc(-n2cc(/C=N/Nc3ccccc3F)c(-c3ccc(O)cc3)n2)cc1`: the growth is 45%.

As for `Cc1ccc2c(c1)C(=O)C(c1c(-c3[nH]c(=O)c4ccc(C)cc4c3O)c(O)c3ccccc3c1O)=NC2=O`, the growth is 8.93% (active).

Consider `Cc1cc(NCCCCNc2ccnc3cc(Cl)ccc23)nc(Nc2ccc(C(=O)N3CCCCC3)cc2)n1`, for which the growth is -59.3% (active).

For the molecule `O=C(O)c1ccc2c(c1Cl)C(=O)c1ccccc1C2=O`, the growth is 56.6%.

For `O=c1c2cnn(-c3ccccc3)c2n2c(CN3CCOCC3)nnc2n1-c1ccccc1`, the growth is 102%.

With `Cc1cc(=O)[nH]c(/C(=N/Nc2ccccc2)C(=O)c2ccc(Cl)cc2)n1`, the growth is 50.7%.

Turning to `COC(=O)c1c2c(c[n+]([O-])c1C)C(=O)C=CC2=O`, the growth is 28.1%.

In the case of `COc1ccc(-c2cc(-c3cc(OC)ccc3O)[nH]c(=O)c2C#N)cc1`, the growth was 16.9%.

In the case of `CCN1C(=O)N(CC)C2C1NN=c1s/c(=C3\C(=O)N(CC(C)C)c4ccccc43)c(=O)n12` (centres undefined), the growth was -43.8% (active).

As for `COc1ccc(NC(=O)/C=C/c2ccc(NC(=O)N3CCCC3)cc2)cn1`, the growth was 102%.

As to `Cc1ccccc1Nc1n[nH]c(Cc2ccccc2)n1`, the growth was 66.9%.

With `O=C(CCc1nnc(-c2c(Cl)cccc2Cl)o1)c1nc2ccccc2[nH]1`, the growth was -33.8% (active).

As to `O=C(O)c1ccc2c(c1)C(=O)c1ccccc1C2=O`, the growth is 102%.

For `COCCNC(=O)Nc1ccc2nc(-c3cccs3)c(-c3cccs3)nc2c1`, the growth is 81.5%.

Consider `COc1ccc(-c2nn(-c3ccc(NC(=O)c4ccc(Cl)c(Cl)c4)cc3)cc2-c2ccncc2)cc1Cl`, for which the growth is 13.5%.

For the molecule `CCc1nc2cc(/C=C/C(=O)NO)ccc2c(=O)n1CCc1ccc(OC)cc1`, the growth was 0.921% (active).

`O=C(N=c1oc2ccccc2cc1-c1cc2ccccc2[nH]1)c1ccc(Cl)cc1`: the growth is 26.2%.

Take `COC(=O)c1nc(=S)[nH]c(C(=O)OC)c1C(=O)c1ccc2ccccc2c1`: the growth is 122%.

In the case of `ClC1=C(Br)C(Br)(Br)C(=C(Br)Br)C1(Br)Br`, the growth was 29.8%.

On to `O=C(Nc1ncc(Cc2cccc(C(F)(F)F)c2)s1)c1ccc2c(c1)OCCO2`, for which the growth was -46.6% (active).

Consider `O=C1/C=C/[C@@H](O)[C@@H]2C[C@@H](O)C[C@H]2/C=C/CCC[C@H](CCc2ccc3ncccc3c2)O1`, for which the growth is -52.3% (active).

As for `COc1ccc(-c2nc3c(N)c(CO)cnc3s2)cc1`, the growth is 80.5%.

For the molecule `O=C1Nc2ccccc2/C1=C\c1cccc(/C=C2/C(=O)Nc3ccccc32)n1`, the growth was -48.6% (active).

As to `Nn1c(CN2CCN(c3cc4c(cc3F)c(=O)c(C(=O)O)cn4C3CC3)CC2)n[nH]c1=S`, the growth was 101%.

Consider `CC(C)N1CCN(c2ccc(OC[C@H]3CO[C@](Cn4cncn4)(c4ccc(Cl)cc4Cl)O3)cc2)CC1`, for which the growth is 91.3%.

For the molecule `COc1ccc(C(=O)CSc2nccc(Nc3ccc(C(=O)O)cc3)n2)cc1`, the growth was 99.5%.

In the case of `CCCCCCCCCCCCCCCCCCOc1ccccc1CC(=O)OCC[N+](C)(C)C`, the growth was -38% (active).

As to `O=C(Cn1cc(CSc2nc3ccccc3o2)nn1)Nc1ccc(F)cc1F`, the growth was 102%.

In the case of `CS/C(=C\c1ccc(C(=O)c2ccc(C)cc2)n1C)S(C)=O` (centres undefined), the growth is 53.6% [100 µM].

Regarding `O=C1/C(=C/c2ccc(F)cc2)CN(Cc2cn(CCNc3ccnc4cc(Cl)ccc34)nn2)C/C1=C\c1ccc(F)cc1`, the growth is -27.6% (active).

Turning to `CCn1c(=O)c2c(=O)c3c4c(oc3oc2c2ccccc21)C(=O)c1ccccc1C4=O`, the growth is -18.8% (active).

With `Nc1nc(Cl)c2c(ncn2Cc2ccc(CCl)cc2)n1`, the growth was 90.5%.

Take `COc1ccc(/C(=N/O)c2cc(OC)c(OC)c(OC)c2)c(OC)c1N`: the growth is -24.6% (active).
